In ChEMBL document CHEMBL4513216, “Probing the Open Global Health Chemical Diversity Library for Multistage-Active Starting Points for Next-Generation Antimalarials” (ACS Infect Dis, 2020):
In all, about 69,000 compounds went through this assay and about 8,600 (12%) showed an effect of 50% or more. What follows is part of a selection rich in strong results, with near analogues and random picks from the rest.

system: Plasmodium berghei; assay: Screen against P. berghei liver stage (PbLuc), transformed with Luciferase, at 10uM; assay type: functional, HepG2; settings: tested at 10 uM

| SMILES | INHIBITION |
| --- | --- |
| CCOc1ccc(CN2CCc3nc4ccsc4c(=O)n3CC2)cc1 | 28% |
| CCOC1COC2(CCN(C(=O)c3cccc(C)n3)CC2)C1 (centres undefined) | 63.3% |
| Cc1nnc(NCC2(c3ccc(Cl)cc3Cl)CCOCC2)c(C#N)c1C | 52.9% |
| O=C(Cc1n[nH]c2ccccc12)N1CCCCC1Cn1cccn1 (centres undefined) | -31.5% |
| Cn1cccc1C(=O)NC1(C(=O)NCC2CC2)CCCC1 | 8.38% |
| CCN1CCCC(c2nc(O)c3cc(C)ccc3n2)C1 (centres undefined) | 16.8% |
| O=C(Cc1n[nH]c(-c2cncc(Br)c2)n1)NCc1ccccn1 | 22.5% |
| N#Cc1cccc(C(=O)N2CCCC(C(=O)CCc3ccccc3)C2)c1 (centres undefined) | -8.66% |
| CCOc1ccc(Oc2cc(CN)ccn2)cc1 | -5.69% |
| O=C1[C@@H]2CCN(Cc3ccccn3)C[C@@H]2OCCN1c1ccccc1 | 10.1% |
| CC(C)N(C)S(=O)(=O)N(Cc1cccs1)Cc1cccs1 | 14.6% |
| CCOCCc1nc(-c2cnn3c(C)cc(C)nc23)no1 | 10.6% |
| CCn1ncc2c1C(COC)N(C(=O)c1ccc3c(c1)OCO3)CC2 (centres undefined) | -33% |
| CCCN(CCC)c1ncc(S(=O)(=O)c2ccccc2)c(N)n1 | 52.4% |
| CCN1CCN(CC(C)(O)c2cccc(C(F)(F)F)c2)CC1 (centres undefined) | 20.1% |
| CCc1n[nH]c(C(=O)N2CCCC3(CN(C)C(=O)O3)C2)c1C (centres undefined) | 45.2% |
| O=C(NCCS(=O)(=O)N1CCN(c2ncccn2)CC1)C1CCCC1 | -33.5% |
| O=C([C@@H]1CCO[C@@H]2CCN(CC3CC3)C[C@H]21)N1CCCCO1 | 61.5% |
| CN(C)C(=O)CS(=O)(=O)Cc1cc(Cl)c2c(c1)OCCO2 | 16.9% |
| Cc1c(C2CC(=O)Nc3c2cnn3C(C)C)cnn1C (centres undefined) | 24.7% |
| NC(=O)Cn1ccnc1C1CCCN(Cc2ccccc2OC(F)F)C1 (centres undefined) | 46.4% |
| CC(=O)NCC(=O)N1CCC2(CC1)CN(c1cccnc1)C(=O)CO2 | 17.1% |
| COC(=O)CSCc1noc(-c2ccc(C)cc2)n1 | 91.3% |

| SMILES | INHIBITION |
| --- | --- |
| Cn1ccc(C(=O)Nc2nccn2Cc2ccccc2Cl)cc1=O | 9.91% |
| CCCc1cnc(C)nc1N1CCC(Cn2cc(C(C)O)nn2)CC1 (centres undefined) | 17.5% |
| Cc1noc(C2CCCN(C(=O)CCCNc3ncccn3)C2)n1 (centres undefined) | 8.535% |
| CCc1ccc(C(=O)N2CCC3(CCC(=O)N(CCN(C)C)C3)CC2)[nH]1 | 70.4% |
| Cn1cc(S(=O)(=O)N2CCCC2Cn2ccnc2)cc1C(N)=O (centres undefined) | 39.9% |
| O=c1c2sccc2nc2n1CCN(Cc1ccc(F)c(F)c1)CC2 | 31.6% |
| Cc1cccc(CN2CCC3(CCN(c4ccccn4)C3)C2=O)c1 (centres undefined) | 20.7% |
| Cc1ccc(NCc2cn3c(n2)CN(Cc2ccoc2)CC3)nn1 | 26.5% |
| Cn1nc(COc2cccnc2)c2c1CCN(Cc1ccco1)C2 | 31.4% |
| Cc1cccc(CN2C[C@@H]3CN(C(=O)c4ccnnc4)C[C@@H]3C2=O)c1 | 4.61% |
| Cn1cc(CN2CCC(F)(F)C3(CCN(c4cnccn4)C3)C2)cn1 (centres undefined) | -31.5% |
| COCCC1(CNC(=O)Nc2ccnc(C)c2)CCCC1 | 57.4% |
| N#CCc1ccc(NC(=O)N[C@H](CO)Cc2ccc(O)cc2)cc1 | 11.6% |
| Cn1nccc1-c1ncc2c(c1C(=O)O)CCN(Cc1ccccc1)C2 | 58.7% |
| CS(=O)(=O)CCSCc1ccc(Br)c(F)c1 | 50.7% |
| CN1CCN(CCCNC(=O)C2CCCCC2)CC1 | -24% |
| CS(=O)(=O)NC[C@]12COC[C@H]1CN(CC1CCC1)C2 | 66.6% |
| CN(Cc1nnc(-c2cccs2)o1)C(C(N)=O)c1cccc(F)c1 (centres undefined) | -15.3% |
| Fc1ccc(CN2CCCC(Cn3cncn3)C2)c2ncccc12 (centres undefined) | -44.8% |
| CNC(=O)[C@@H](C1CC1)N1CCC[C@H]1C(=O)NCC(C)C | -19.6% |
| Fc1ccccc1OC1CCN(CCn2cc3ccccc3n2)CC1 | 89.3% |
| Cc1c(Cl)cccc1OCC(=O)NC1(C#N)CCSC1 (centres undefined) | 87.2% |
| CC1CCCN(CCNC(=O)c2ccn(-c3ccc(F)cc3)n2)C1 (centres undefined) | 3.15% |

| SMILES | INHIBITION |
| --- | --- |
| Cn1nc(C(=O)NC2CCCC2)cc1NC(=O)C1CC1 | -22.8% |
| c1ccc(Cc2noc(CN3CCCC3Cn3cccn3)n2)cc1 (centres undefined) | 1.78% |
| O=C(c1ccccn1)N1CCN(C(c2ccccc2)C(F)(F)F)CC1 (centres undefined) | 51.7% |
| O=C(c1cccnc1)N1CCC2(CC1)CC(Oc1ccccc1)CO2 (centres undefined) | 34.4% |
| CC(=O)c1cccc(NC(=O)NCCOCC2CC2)c1 | -35.9% |
| O=c1[nH]c2c(c(=O)n1C1CCCCC1)CCC2Nc1ccccc1 (centres undefined) | -22.9% |
| c1cnc(N2CCCC3(COCCN(c4nncs4)C3)C2)cn1 (centres undefined) | 17.5% |
| CCCc1noc(CCC(=O)N2CCCC2c2cccs2)n1 (centres undefined) | 29.7% |
| CC1(c2nccs2)CCN(C(=O)CC2CCOCC2)CC1 | -1.25% |
| CCOc1ncccc1CNC(=O)c1cccc(C)n1 | 38.25% |
| Cc1cc(=O)[nH]c(=O)n1COCc1ccccc1 | 13.6% |
| CC(=O)N[C@@H]1Cc2ccccc2[C@H]1Nc1nnc(C2CC2)o1 | 52.6% |
| CCN(Cc1noc(CC(C)C)n1)Cc1ccccc1C(=O)O | 58.2% |
| CN(Cc1ccncn1)C(=O)CCc1[nH]nc2c1CCCC2 | 33.9% |
| O=C(C1CC1)N1CC2(CCNCC2)C1 | -1.12% |
| COc1cc2c(cc1CNC(=O)C(C)n1ccnc1C(C)C)CCC2 (centres undefined) | 26.5% |
| CCOCCCNc1nc(O)cc(C2CC(=O)N(C)C2)n1 (centres undefined) | 56.9% |
| CN(C)c1ccc(CNc2cncc(-n3cccn3)n2)cc1 | 49.6% |
| CC(c1nccs1)N(C)S(=O)(=O)NCc1ccccc1 (centres undefined) | -1.6% |
| Cc1c(CCC(=O)Nc2ccc(Br)cn2)cnn1C | 15.2% |
| Cc1nc2ccc(C(=O)N3CCn4c(nnc4C4CC4)C3)cc2nc1C | 48.6% |
| CC(C)C[C@H](N)C(=O)N1CCSc2ccccc2C1 | 81.6% |
| Cn1cnc2c1CCN(CC(O)c1ccc3c(c1)OCCO3)C2 (centres undefined) | 42.6% |

| SMILES | INHIBITION |
| --- | --- |
| O=c1[nH]c(CN2CCCC(Cn3cncn3)C2)nc2ccccc12 (centres undefined) | 21.01% |
| Cn1cnnc1S(=O)(=O)Cc1cc(Cl)c2c(c1)OCCO2 | 63.8% |
| O=c1cc(CN2C[C@@H]3CC[C@H]2CN(Cc2ccccc2)C3)[nH]c(=O)[nH]1 | 34% |
| Cn1cc(C(=O)N2CCCC(C(=O)CCc3ccccc3)C2)cn1 (centres undefined) | 10.7% |
| CNC(=O)CC1CC2(CCNCC2)c2cc(F)ccc21 (centres undefined) | 44.8% |
| O=S1(=O)c2ccccc2OCC2(CCN(CCO)CC2)CN1CC1CC1 | -8.94% |
| COc1cccc2cc(CNC(=O)N3CCC(C(N)=O)CC3)oc12 | -36.1% |
| COc1cc(N2CCC[C@]3(C(=O)O)CN(C(C)C)C[C@@H]3C2)ncn1 | 26.5% |
| O=C(O)CCc1cc2n(n1)CCN(Cc1ccc3[nH]ccc3c1)C2 | -15.7% |
| O=C(O)c1nnn(-c2ccc(OC(F)(F)F)cc2)c1-c1ccncc1 | -22.1% |
| CC(C)C(=O)NCCC(=O)N1CCN(c2ccccn2)CC1 | 24.1% |
| CS(=O)(=O)c1cccc(C(=O)NCC2(c3ccccc3)CC2)c1 | 86.8% |
| CN1CCOC(C)(C(=O)N2CCSCC2)C1 (centres undefined) | 18.3% |
| Cc1ccc(C2CSCCN2CC(=O)N2CCOCC2)cc1 (centres undefined) | 15.3% |
| CNC(=O)[C@@H](C1CCCCC1)N1CCC[C@H]1C(=O)NCCN1CCCC1 | 0.112% |
| Cc1ccc(F)c2c1CCCN2C(=O)c1cn(CC(=O)N(C)C)nn1 | 29.1% |
| CCCc1nc(C)c(CN2CC3(CCOC3)CCC2=O)s1 (centres undefined) | 33.7% |
| CC(C)N(C)Cc1cn2c(n1)CN(C(=O)Cc1ccccc1)CC2 | 72.3% |
| COCCNc1nc(-c2ccc(S(=O)(=O)N3CCCCC3)cc2)cs1 | -1.16% |
| OC1CCN(c2ccnc(NCCc3ccccc3Cl)n2)C1 (centres undefined) | 93.6% |
| COc1ccc(CN2CCc3sccc3C2C)cc1CN1CCOCC1 (centres undefined) | 52.7% |
| COC(=O)CCCn1ccnc1-c1ccc(OC)c(F)c1F | 43.9% |
| Nc1cccnc1N1CCC(C(F)(F)F)CC1 | -22.5% |

| SMILES | INHIBITION |
| --- | --- |
| CC(c1cccc(-c2nccn2CCc2ccccn2)c1)N(C)C (centres undefined) | 36.5% |
| O=C(O)c1c[nH]c2cc(NS(=O)(=O)c3cccc(F)c3F)ccc12 | -10.1% |
| Cc1noc(C)c1CN(C)Cc1csc(-c2ncccn2)n1 | 62.8% |
| CC1c2ncc(COc3cccnc3)n2CCN1C(=O)C1=CCCCC1 (centres undefined) | -6.23% |
| CC(=O)Nc1ccc(Oc2cccc(CN3CCCC3)c2)cc1 | 27.9% |
| COc1c(CNC2CCC(O)CC2)c(C(C)C)nn1C (centres undefined) | -18.8% |
| CC(C)n1nc(O)c2c1NC(=O)CSC2c1cnn(C)c1 (centres undefined) | 9.36% |
| c1cncc(-c2nc3c(c(NCC4(c5ccncc5)CC4)n2)CCC3)c1 | -5.38% |
| O=C(NCc1cc[nH]n1)NC1CCCN(c2ncccn2)C1 (centres undefined) | -0.79% |
| COc1cc(NCc2c(C)noc2C)c(C(=O)N(C)C)cc1OC | -16.1% |
| O=C(c1cnccn1)N1CCc2ncnc(-c3cccnc3)c2CC1 | 32.7% |
| CN(C)C(=O)N1CCN(c2ccc(Cl)nn2)C(=O)C1 | 16.8% |
| CC(=O)NC(C)C(=O)Nc1ccc(OCc2cccc(F)c2)cc1C (centres undefined) | 26.5% |
| Cc1cc(CNc2ccc3nc(C)sc3c2)no1 | -4.33% |
| CCN1C[C@@H]2CN(C(=O)C3CC=CC3)C[C@@H]2C1=O | 15.7% |
| C[C@@H]1CN(Cc2cccnc2)C[C@]12CCN(CCN1CCCC1)C2=O | 37.1% |
| CC(=O)c1c(O)n(C)c2ccc(F)cc12 | 5.75% |
| Cc1cnn(CC2CCCCN2C(=O)c2cnc3n[nH]c(C)c3c2)c1 (centres undefined) | -14% |
| CCOCC(=O)N1CCc2c(ncnc2N2CCOCC2)C1 | -68.2% |
| CS(=O)(=O)N1CC[C@@H]2OC(COCC(=O)N3CCCC3)CC[C@@H]21 (some centres undefined) | -8.94% |
| Cc1ccc(O)c(C(=O)N2CCCC(NC(=O)C(C)C)C2)c1 (centres undefined) | 5.9% |
| O=C(C1CC1)N1CCC(c2nc(O)c3c(n2)CCN(C2CCCC2)C3)C1 (centres undefined) | 22.7% |
